Several values for one entry are separate records, joined by “and”; a condition that tells them apart may be missing. Equal entries are not always repeated. Among all 5,500 compounds or so, about 2,000 (36%) were called active. Another 18% or so got no clear call; they are omitted. No stated cut-off is given here; in the data, active means normalized growth mostly below about 0.91 (no sharp cut-off); inconclusive means no clear call, values can overlap the other calls; inactive means mostly above about 0.92. Some of the results follow.
Assay: chemical genetic growth profiling, strain panel (AID 1159580);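 further: tested at 20 µM; growth read once vehicle control cultures reached saturation at 30 °C; 1 = growth at the plate median or of vehicle wells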
Details: S. cerevisiae deletion strains, growth OD

Measured: normalized growth

Cc1ccc(C(C)C)cc2c(C)ccc1-2
inactive: locus YAL013W, strain DEP1, stronger effect = lower value 1 | locus YAL021C, strain ccr4, stronger effect = lower value 1 | locus YAL026C, strain drs2, stronger effect = lower value 1.02 | locus YAL030W, strain snc1, stronger effect = lower value 1 | locus YBL061C, strain skt5, stronger effect = lower value 1 | locus YBR009C, strain hhf1, stronger effect = lower value 0.999 | locus YBR021W, strain FUR4, stronger effect = lower value 1.01 | locus YBR023C, strain chs3, stronger effect = lower value 1 | locus YBR171W, strain sec66, stronger effect = lower value 1.02 | locus YBR229C, strain ROT2, stronger effect = lower value 1 | locus YBR231C, strain swc5, stronger effect = lower value 1 | locus YBR279W, strain paf1, stronger effect = lower value 1.01 | locus YCL011C, strain gbp2, stronger effect = lower value 1.01 | locus YCL016C, strain dcc1, stronger effect = lower value 0.985 | locus YCL029C, strain bik1, stronger effect = lower value 1.03 | locus YCL061C, strain MRC1, stronger effect = lower value 1.01 | locus YCL069W, strain vba3, stronger effect = lower value 0.996 | locus YCR088W, strain abp1, stronger effect = lower value 1.01 | locus YDL005C, strain med2, stronger effect = lower value 1.01 | locus YDL035C, strain GPR1, stronger effect = lower value 1 | locus YDL040C, strain nat1, stronger effect = lower value 0.99 | locus YDL074C, strain BRE1, stronger effect = lower value 0.944 | locus YDL101C, strain DUN1, stronger effect = lower value 0.991 | locus YDL134C, strain PPH21, stronger effect = lower value 0.984 | locus YDL185W, strain tfp1, stronger effect = lower value 1.02 | locus YDL192W, strain arf1, stronger effect = lower value 1.02 | locus YDR001C, strain nth1, stronger effect = lower value 1 | locus YDR069C, strain doa4, stronger effect = lower value 1 | locus YDR101C, strain arx1, stronger effect = lower value 1.02 | locus YDR137W, strain rgp1, stronger effect = lower value 0.978 | locus YDR159W, strain sac3, stronger effect = lower value 1.05 | locus YDR162C, strain NBP2, stronger effect = lower value 1 | locus YDR195W, strain ref2 0.975 | locus YDR297W, strain sur2, stronger effect = lower value 1 | locus YDR318W, strain mcm21, stronger effect = lower value 1.01 | locus YDR334W, strain swr1, stronger effect = lower value 1 | locus YDR335W, strain msn5, stronger effect = lower value 0.997 | locus YDR388W, stronger effect = lower value 1.03 | locus YDR392W, strain spt3, stronger effect = lower value 0.906 | locus YDR502C, strain sam2, stronger effect = lower value 1 | locus YEL003W, strain gim4, stronger effect = lower value 0.998 | locus YEL037C, strain rad23, stronger effect = lower value 1 | locus YEL061C, strain CIN8 (second series), stronger effect = lower value 1 | locus YEL061C, strain CIN8, stronger effect = lower value 0.998 | locus YER015W, strain faa2, stronger effect = lower value 1 | locus YER016W, strain bim1, stronger effect = lower value 1 | locus YER110C, stronger effect = lower value 1.04 | locus YER111C, strain swi4, stronger effect = lower value 1.01 | locus YER155C, strain BEM2 (second series), stronger effect = lower value 0.998 | locus YER155C, strain BEM2, stronger effect = lower value 1.01 | locus YER167W, strain BCK2, stronger effect = lower value 0.988 | locus YFR010W, strain ubp6, stronger effect = lower value 1.01 | locus YGL078C, strain dbp3, stronger effect = lower value 1.02 | locus YGL086W, strain mad1, stronger effect = lower value 0.994 | locus YGL167C, strain pmr1, stronger effect = lower value 1.01 | locus YGL173C, strain kem1, stronger effect = lower value 1.01 | locus YGL227W, strain vid30, stronger effect = lower value 1.01 | locus YGL240W, strain doc1, stronger effect = lower value 1.01 | locus YGL248W, strain PDE1, stronger effect = lower value 1 | locus YGL253W, strain hxk2, stronger effect = lower value 1.03 | locus YGR078C, strain PAC10, stronger effect = lower value 0.948 | locus YGR135W, strain pre9, stronger effect = lower value 1.03 | locus YGR252W, strain gcn5, stronger effect = lower value 1.02 | locus YHR013C, strain ard1, stronger effect = lower value 1.02 | locus YHR027C, strain rpn1, stronger effect = lower value 1 | locus YHR030C, strain SLT2, stronger effect = lower value 1 and 0.968 | locus YHR079C, strain IRE1 (second series), stronger effect = lower value 1.02 | locus YHR079C, strain IRE1, stronger effect = lower value 0.977 | locus YHR094C, strain hxt1, stronger effect = lower value 1.02 | locus YHR129C, strain ARP1, stronger effect = lower value 1 | locus YHR142W, strain chs7, stronger effect = lower value 1.02 | locus YHR200W, strain rpn10, stronger effect = lower value 1.02 | locus YIL066C, strain RNR3, stronger effect = lower value 0.986 | locus YIL073C, strain SPO22, stronger effect = lower value 1.09 | locus YIL125W, strain kgd1, stronger effect = lower value 1.01 | locus YIR030C, strain dcg1, stronger effect = lower value 1.02 | locus YJL092W, strain hpr5, stronger effect = lower value 1 | locus YJL095W, strain BCK1 (second series), stronger effect = lower value 1 | locus YJL095W, strain BCK1, stronger effect = lower value 0.972 and 1.03 | locus YJL115W, strain asf1, stronger effect = lower value 0.992 | locus YJL129C, strain trk1, stronger effect = lower value 1.01 | locus YJL134W, strain LCB3, stronger effect = lower value 1 | locus YJL154C, strain vps35, stronger effect = lower value 0.999 | locus YJL164C, strain tpk1, stronger effect = lower value 0.991 | locus YJL166W, strain qcr8, stronger effect = lower value 0.994 | locus YJL168C, strain set2, stronger effect = lower value 1.02 | locus YJL187C, strain SWE1 (second series), stronger effect = lower value 0.995 | locus YJL187C, strain SWE1, stronger effect = lower value 1.01

Source: PubChem BioAssay AID1159580 (chemical genetic matrix, 2015)
